# Test results: PubChem BioAssay
# Several values for one entry are separate records, joined by “and”; a condition that tells them apart may be missing. Equal entries are not always repeated. Activity calls are given as the source filed them. Unless noted, no stated cut-off is given here; in the data, active means inhibition above about 80%; inactive means the rest.
# Key:
# [1] = UWB1.289 ovarian carcinoma cell growth inhibition, synergistic combos for chromothripsis tumors, BGB or cisplatin combos (AID 1671456); settings: UWB1.289 ovarian carcinoma cells, stronger effect = higher value;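 further: cells exposed to compound for four days; 0% = vehicle DMSO and 100% = killing by high DMSO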
# [2] = LFS_MB_2R medulloblastoma cell growth inhibition, synergistic combos for chromothripsis tumors, cisplatin combos (AID 1671457); settings: LFS_MB_2R medulloblastoma cells, stronger effect = higher value;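 further: cells exposed to compound for four days before readout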
# [3] = MDA-MB-436 breast carcinoma cell growth inhibition, synergistic combos for chromothripsis tumors, BGB or cisplatin combos (AID 1671458; call rule not given here;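 further: cells exposed for 96 hours; 0% = vehicle DMSO and 100% = killing by high DMSO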); settings: MDA-MB-436 breast carcinoma growth inhibition, drug combinations, stronger effect = higher value
# [4] = UWB1.289_BRCA1 ovarian cancer growth, cell-based, BGB or cisplatin combinations (AID 1671459); settings: UWB1.289 BRCA1 ovarian carcinoma, drug combinations, stronger effect = higher value
# [5] = human astrocyte viability loss, single and combined drugs, cytotoxicity control for chromothriptic childhood tumor combination screen, cell-based, BGB or cisplatin IC20 combos (AID 1671460); settings: Human astrocytes, drug combinations, stronger effect = higher value;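 further: cells exposed to compounds for 96 hours before viability readout; 0% = vehicle and 100% = killing control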
# [6] = growth inhibition of BT084 medulloblastoma cells, cell-based, ICGC_MB145, cisplatin and BGB IC40 combos (AID 1671461); settings: drug combinations, stronger effect = higher value;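 further: cells exposed to drugs for 96 hours; 0% = vehicle DMSO and 100% = high DMSO full killing control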
# [7] = growth inhibition of RCMB18 medulloblastoma cells, cell-based, cisplatin and BGB IC40 combos (AID 1671462); settings: stronger effect = higher value;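 further: cells exposed to compound for four days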
# [8] = growth inhibition of CRL1545 osteosarcoma cells, cell-based, cisplatin and BGB IC20 combos (AID 1671464); settings: stronger effect = higher value;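 further: cells exposed to compound for 96 hours before readout; 0% = vehicle DMSO and 100% = high DMSO killing control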
# [9] = test system: F380Y; experiment: modulators of BK channel variants, profiling panel, selectivity assay, cell-based, U2OS BacMam, thallium flux, beta subunits (AID 1259406;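 active means thallium flux through the channel raised or lowered by more than 3 SD from vehicle-only wells, actives on both sides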;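 further: initial slope of Thallos dye fluorescence rise after thallium is added; log ratio against the mean of 0.3% DMSO vehicle wells on the same plate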); settings: at 30 µM
# [10] = test system: F380Y/beta1; experiment: as above; settings: at 30 µM
# [11] = measured here: inhibition with BGB combination, at 0.05 µM
# [12] = measured here: inhibition with cisplatin combination, at 0.05 µM
# [13] = measured here: combination with cisplatin, at 0.5 µM
# [14] = measured here: combination with cisplatin, at 5 µM
# [15] = measured here: BGB combination, at 0.5 µM
# [16] = measured here: BGB combination, at 5 µM
# [17] = measured here: cisplatin combination, at 0.5 µM
# [18] = measured here: cisplatin combination, at 5 µM
# [19] = BGB combination, concentration series, at 5 µM
# [20] = cisplatin combination, concentration series, at 5 µM
# [21] = measured here: combo with BGB IC20, at 0.5 µM
# [22] = measured here: combo with cisplatin IC20, at 0.5 µM
# [23] = cisplatin combination, at 0.5 µM
# [24] = measured here: BGB IC40 combination 0.05 uM, at 0.05 µM
# [25] = measured here: BGB IC40 combination, at 0.05 µM
# [26] = measured here: with BGB IC20 combination, at 0.5 µM
# [27] = measured here: with cisplatin IC20 combination, at 0.5 µM
smiles,measurement,setting,value
CC1CCc2cc(F)cc3c(=O)c(C(=O)O)cn1c23 (stereo not drawn),inhibition,[1]; at 0.5 µM,2.76% (inactive) and 0.5% (inactive)
same,inhibition,[1]; [11],-16.2% and 1.75%
same,inhibition,[1]; [12],-12.2% and 4%
same,inhibition,[2]; at 0.5 µM,-19.5% (inactive) and -4.64% (inactive)
same,inhibition,[2]; [13],-15.1% and -2.74%
same,inhibition,[2]; [14],-12% and -9.68%
same,inhibition,[3]; at 0.5 µM,-12.1% (inactive) and -0.02% (inactive)
same,inhibition,[3]; [15],-17.3% and -1.89%
same,inhibition,[3]; [16],-23.6% and -8.65%
same,inhibition,[3]; [17],-18.1% and 1.92%
same,inhibition,[3]; [18],-8.63% and -4.96%
same,inhibition,[4]; [19],7.3% and -2.65%
same,inhibition,[4]; at 0.5 µM,0.71% (inactive) and -0.93% (inactive)
same,inhibition,[4]; [20],1.53% and -5.02%
same,inhibition,[5]; at 0.5 µM,7.24% (inactive) and 2.53% (inactive)
same,inhibition,[5]; [21],6.98% and 4.66%
same,inhibition,[5]; [22],1.25% and 9.82%
same,inhibition,[6]; at 0.5 µM,-21.2% (inactive) and 2.68% (inactive)
same,inhibition,[6]; [23],-37.8% and -1.29%
same,inhibition,"[6]; cisplatin combination, at 5 µM",-84.9% and -4.5%
same,inhibition,[6]; [24],25.8% and 24.3%
same,inhibition,"[6]; single agent, at 5 µM",-17% and 4.9%
same,inhibition,[7]; at 0.5 µM,-15.1% (inactive) and 7.22% (inactive)
same,inhibition,"[7]; cisplatin combo, at 5 µM",-26.9% and 25%
same,inhibition,[7]; [25],-11.2% and -0.956%
same,inhibition,[7]; [13],-23.8% and 30.6%
same,inhibition,"[7]; single agent, at 5 µM",-29.1% and -22.6%
same,inhibition,[8]; at 0.5 µM,-14.4% (inactive) and -0.92% (inactive)
same,inhibition,[8]; [26],1.08% and -21.3%
same,inhibition,[8]; [27],-22.2% and 9.24%
same,inhibition,"[8]; single agent, at 0.05 µM",22.2% and 18.9%
same,inhibition,"[8]; single agent, at 5 µM",6.9% and 9.8%
S=P(N1CC1)(N1CC1)N1CC1,inhibition,[1]; at 0.5 µM,-18.2% (inactive) and 3.65% (inactive)
same,inhibition,[1]; [11],-11.2% and -17.2%
same,inhibition,[1]; [12],-30.7% and -4.4%
same,inhibition,[2]; at 0.5 µM,-6.41% (inactive) and -22.2% (inactive)
same,inhibition,[2]; [13],-11.5% and -15%
same,inhibition,[2]; [14],6.16% and -16.8%
same,inhibition,[3]; at 0.5 µM,3.12% (inactive) and -15.6% (inactive)
same,inhibition,[3]; [15],5.95% and -18.7%
same,inhibition,[3]; [16],29.4% and 17.8%
same,inhibition,[3]; [17],-1.16% and -30.9%
same,inhibition,[3]; [18],28.2% and 9.67%
same,inhibition,[4]; [19],4.52% and 17.6%
same,inhibition,[4]; at 0.5 µM,-8.8% (inactive) and -2.14% (inactive)
same,inhibition,[4]; [20],2.09% and 16%
same,inhibition,[5]; at 0.5 µM,-9.07% (inactive) and -1.79% (inactive)
same,inhibition,[5]; [21],3.46% and -2.7%
same,inhibition,[5]; [22],-14.4% and -11.6%
same,inhibition,[6]; at 0.5 µM,0.706% (inactive) and -3.22% (inactive)
same,inhibition,[6]; [23],-14.4% and 6.01%
same,inhibition,"[6]; cisplatin combination, at 5 µM",-20% and -51.6%
same,inhibition,[6]; [24],-8.78% and -15.6%
same,inhibition,"[6]; single agent, at 5 µM",-22.6% and -19.6%
same,inhibition,[7]; at 0.5 µM,-6.9% (inactive) and -9.28% (inactive)
same,inhibition,"[7]; cisplatin combo, at 5 µM",-6.08% and -6.23%
same,inhibition,[7]; [25],-9.84% and -6.48%
same,inhibition,[7]; [13],-21.1% and 0.266%
same,inhibition,"[7]; single agent, at 5 µM",-45.9% and -29.6%
same,inhibition,[8]; at 0.5 µM,-18.6% (inactive) and -31% (inactive)
same,inhibition,[8]; [26],7.82% and -2.28%
same,inhibition,[8]; [27],-31.7% and -45.4%
same,inhibition,"[8]; single agent, at 0.05 µM",-43.5% and 4.65%
same,inhibition,"[8]; single agent, at 5 µM",-38.5% and 10.3%
CN(C)c1ccc(C(=C2C=CC(=[N+](C)C)C=C2)c2ccc(N(C)C)cc2)cc1,inhibition,[1]; at 0.5 µM,68.6% (inactive)
same,inhibition,[1]; [11],-11.5%
same,inhibition,[1]; [12],0.874%
same,inhibition,[2]; at 0.5 µM,55.4% (inactive)
same,inhibition,[2]; [13],59.1%
same,inhibition,[2]; [14],89.4%
same,inhibition,[3]; at 0.5 µM,80.4% (active)
same,inhibition,[3]; [15],73.7%
same,inhibition,[3]; [16],97.1%
same,inhibition,[3]; [17],80.1%
same,inhibition,[3]; [18],98.7%
same,inhibition,[4]; [19],105%
same,inhibition,[4]; at 0.5 µM,71.7% (inactive)
same,inhibition,[4]; [20],110%
same,inhibition,[5]; at 0.5 µM,67.2% (inactive)
same,inhibition,[5]; [21],65.8%
same,inhibition,[5]; [22],54.6%
same,inhibition,[6]; at 0.5 µM,70.2% (inactive)
same,inhibition,[6]; [23],82.8%
same,inhibition,"[6]; cisplatin combination, at 5 µM",101%
same,inhibition,[6]; [24],-10.9%
same,inhibition,"[6]; single agent, at 5 µM",103%
same,inhibition,[7]; at 0.5 µM,64.4% (inactive)
same,inhibition,"[7]; cisplatin combo, at 5 µM",97.3%
same,inhibition,[7]; [25],11.2%
same,inhibition,[7]; [13],59.9%
same,inhibition,"[7]; single agent, at 5 µM",94.1%
same,inhibition,[8]; at 0.5 µM,99.5% (active)
same,inhibition,[8]; [26],99.4%
same,inhibition,[8]; [27],99.5%
same,inhibition,"[8]; single agent, at 0.05 µM",17.4%
same,inhibition,"[8]; single agent, at 5 µM",99.6%
CN(C/C=C/C#CC(C)(C)C)Cc1cccc2ccccc12,log fold change Tl+ flux,[9],-0.0709 (inactive)
same,log fold change Tl+ flux,[10],-0.00172 (inactive)
